Sampled rows, rich in hits. Any-hit rate of the full collection: about 9.4%.
ELG1 repair inh = blocks ELG1-dependent DNA repair in HEK293T cells; HEK293T ELG1-luciferase reporter, luminescence, 16 h; DNA damage induced by 5-fluorouridine; Potency, µM (titrated, usually from 46.1 µM), for the others: top-dose activity change, negative = inhibition, hits mostly inhibitors; actives 2.3% (n = 330,000); note: % is set by controls: 0 for no effect and ±100 for the full control effect; nearly all actives have a fitted effect of over 55% in size
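5-Fluorouridine DNA damage + compound/DMSO, 2,000 cells/well, 16 h, 37 °C/5% CO2. ONE-Glo, 30 min RT, luminescence. Readout = decrease in reporter signal.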
NPC1 promoter act = activates the NPC1 promoter; Huh7 NPC1 promoter luciferase reporter, 24 h; Potency, µM (highest dose often 9.22 µM), for inactives: at the highest dose activation, most hits filed as activators; actives 2.4% (n = 320,000); AID 485313; note: % of control where 0% means no effect; nearly all actives have a fitted effect of over 60% in size
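Cells: Huh7 expressing luciferase under the NPC1 promoter, 1500/well. Seeded 2 h, compound added, incubated 24 h at 37 °C. Luciferase reagent, 10 min ambient, then luminescence.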
Rab9 prom act = Rab9 promoter activation | Potency, µM (doses to about 9.22 µM), for the others: at the top dose activation, negative = inhibition, usual class: activators | actives 2.8% (n = 320,000) | Huh7 Rab9 promoter-luciferase reporter, luminescence, 24 h; note: % of control where 0% means no effect; nearly all actives have a fitted effect of over 60% in size
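Huh7 cells stably carrying Rab9 promoter–luciferase reporter, plated 1500 cells/well, compound added after 2 h and incubated 24 h at 37 °C; luciferase luminescence then read after 10 min with detection reagent.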
FLuc counter = inhibits or activates purified firefly luciferase, miR-21 counter-screen | AID 588342 | purified FLuc, Km substrates, luminescence inhibition | P08659 | actives 6.9% (n = 360,000) | Potency, µM (doses to about 57.5 µM), inactives show at the highest dose activity change, negative = inhibition, most hits filed as inhibitors;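 note: plate controls were vehicle for no effect and reference inhibitor for full effect; nearly all actives have a fitted effect of over 55% in size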
Target sequence (P08659 whole entry, looked up): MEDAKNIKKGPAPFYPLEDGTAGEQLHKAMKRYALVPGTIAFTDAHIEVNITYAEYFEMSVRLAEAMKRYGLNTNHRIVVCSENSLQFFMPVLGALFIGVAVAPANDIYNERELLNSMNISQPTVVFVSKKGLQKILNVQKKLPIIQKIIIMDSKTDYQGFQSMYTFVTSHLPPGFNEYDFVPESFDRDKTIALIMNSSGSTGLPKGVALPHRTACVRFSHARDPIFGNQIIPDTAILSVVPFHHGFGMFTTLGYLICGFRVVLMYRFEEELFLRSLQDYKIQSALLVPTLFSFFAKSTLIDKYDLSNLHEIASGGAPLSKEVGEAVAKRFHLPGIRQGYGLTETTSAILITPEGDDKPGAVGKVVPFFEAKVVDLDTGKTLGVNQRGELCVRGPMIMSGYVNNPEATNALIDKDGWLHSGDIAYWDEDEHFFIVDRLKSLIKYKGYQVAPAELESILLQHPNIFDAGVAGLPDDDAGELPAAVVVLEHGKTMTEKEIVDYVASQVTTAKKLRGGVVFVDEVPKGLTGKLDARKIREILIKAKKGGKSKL
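Purified P. pyralis luciferase (10nM final) with 10uM D-luciferin and 10uM ATP (Km levels) in 50mM Tris acetate pH 7.5, 10mM Mg acetate, 0.01% Tween-20, 0.05% BSA; qHTS 6-point titration, ~60 µM downward; luminescence read.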
SMN2 splice enh = enhancers of SMN2 splice variant expression; Potency, µM (highest dose often 46.1 µM), inactives show at the highest dose activity change, positive = activation, hits mostly activators; HEK293 SMN2-luciferase splicing reporter, luminescence, 30-36 h; AID 1458; actives 2.8% (n = 210,000); note: % of control where 0% means no effect; nearly all actives have a fitted effect of over 55% in size
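HEK293 cells carry an SMN2 minigene-luciferase reporter in which exon 7 inclusion puts luciferase in frame. Cells were seeded at 2000 cells/well, attached for 10-12 hours, then exposed to compounds for 30-36 hours at 37C before ONE-Glo luminescence.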
ELG1 genotoxic = inducers of genotoxicity in HEK293T ELG1-luciferase cells | HEK293T ELG1-luciferase reporter, luminescence, 16 h | Potency, µM (series often up to 46 µM), for inactives: at the highest dose activity change, positive = activation, hits mostly activators | actives 1.3% (n = 330,000); note: % of control where 0% means no effect; nearly all actives have a fitted effect of over 60% in size
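16 hr compound incubation (37 °C, 5% CO2) of HEK293T cells carrying luciferase-tagged ELG1; luciferase then measured by ONE-Glo luminescence after 30 min at RT.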
Active calls of the source: *; ? = inconclusive; . = no result given; [ ] = dose if it differs, or a comment. Calls come from the whole dose curve; as a rule, active = well fitted curve in the direction sought with a large enough effect; inconclusive = small, poorly fitted or top-dose-only effect, or another doubt; inactive = no such curve, though single readings can be large; an effect the other way counts as inactive or inconclusive. Potency is the fitted concentration of half-maximal effect.

SMILES | ELG1 repair inh | NPC1 promoter act | Rab9 prom act | FLuc counter | SMN2 splice enh | ELG1 genotoxic
COC(=O)C1(C(=O)OC)CC2=CCC3C(=O)N(c4ccccc4)C(=O)C3C2Cc2ccccc2[C@@H]1C[N+](=O)[O-] (stereo not given in full) | . | . | . | . | 2.5% | .
O=C(Cc1cccc2ccccc12)N/N=C/c1ccc(Sc2cccc3cccnc23)o1 | 16.4µM* | 0.9% | -11.7% | 2.9% | -57.7% | -11.1%
O=C(NCC(F)(F)F)Nc1cccnc1 | -9.3% | -6.6% | 7.1% | -1.3% | -10.5% | 1.3%
Cc1nn(-c2cccc(Cl)c2)c2nc(-c3cccnc3)cc(C(F)(F)F)c12 | . | . | . | -1.3% | 7.2% | .
O=C1/C(=C/c2cccc(Cl)c2)CSc2sccc21 | -9.8% | -0.9% | -2.0% | 1.2% | . | -1.8%
CC(=O)NS(=O)(=O)c1ccc(NC(=O)c2ccc3c(c2)NC(=O)CS3)cc1 | 11.5% | . | . | . | . | 3.3%
Cn1c(=O)c2cn(-c3ccc4c(c3)OCCO4)cc2n(C)c1=O | ? | ? | ? | ? | ? | 11.2µM*
S=C(Nc1ccccc1)Nc1ccc2cn[nH]c2c1 | 24.9% | 21.4% | ? | ? | . | -7.7%
CC(C)(C)NC(=O)N1CCC(C(=O)O)CC1 | . | . | . | 0.5% | . | .
O=C(COc1ccccc1)N1CCCC1 | 12.2% | -0.5% | -0.6% | -1.0% | 3.6% | 4.8%
COc1cc(C(=O)NCC(c2cccs2)S(=O)(=O)c2ccc(F)cc2)cc(OC)c1OC (stereo not given) | . | . | . | -10.3% | . | .
O=C(Nc1ccc2c(c1)OCO2)c1cccc(F)c1 | . | . | . | 12µM* | ? | .
CC(=Nc1ccc(Br)cc1)c1sc2ccccc2c1O | ? | 3.16µM* | 3.16µM* | 1.35µM* | . | 3.66µM*
Cc1c(C(=O)/C=C/c2cccs2)oc2ccc(F)cc12 | ? | 3.98µM* | 3.98µM* | 0.675µM* | -13.6% | ?
C=C(C)COc1ccc(-c2n[nH]c(C)c2Oc2ccccc2OC)c(O)c1 | ? | 1.0% | 1.6% | -10.1% | . | -6.1%
COc1cc(OC)cc(-n2c(=O)c3ccccc3n(Cc3ccccc3C#N)c2=O)c1 | . | . | . | -1.3% | -2.6% | .
Cc1ccc(N=Cc2sc(O)c3ccccc23)cc1 | ? | 2µM* | 1.26µM* | 1.07µM* | 4.47µM* | ?
N#Cc1cc2c(nc1SCC(=O)O)CCCCC2 | 4.8% | -6.1% | -0.4% | -5.1% | . | 0.6%
COc1ccccc1/C=C(\C#N)C(=O)c1cccn1C | 1.8% | -5.5% | 2.3% | 10.7µM* | . | -0.2%
CC1=CN2C(=N)/C(=C/c3ccc(C)o3)C(=O)N=C2S1 | ? | 1.58µM* | 0.794µM* | 1.2µM* | 2.82µM* | ?
O=C(COc1ccc(-c2nnc(N3CCCCC3)c3ccccc23)cc1)N1CCCCC1 | 14.6µM* | -0.3% | -2.4% | ? | -43.4% | -6.7%
CNC(=S)N(C)[C@H]1c2c(ccc3ccccc23)OC[C@H]1CO | 23.1µM* | -0.8% | 3.2% | -6.1% | -10.9% | -4.8%
CCOC(=O)Cc1csc(NC(=O)c2csc(C)c2)n1 | -3.1% | 11.3% | -0.1% | ? | -8.4% | ?
CCCn1c(SCc2nc3ccccc3s2)n[nH]c1=O | ? | 19.9% | 3.55µM* | 5.36µM* | ? | 18.3µM*
O=C(c1ccc2c(c1)OCO2)N1CCCC1 | 12.2% | 1.8% | 6.3% | -7.8% | -1.8% | -1.5%
SMILES | ELG1 repair inh | NPC1 promoter act | Rab9 prom act | FLuc counter | SMN2 splice enh | ELG1 genotoxic
CNc1nc(NCc2ccccc2)nc(N)c1[N+](=O)[O-] | ? | -1.5% | -0.9% | 5.9% | . | 18.3µM*
CC1CCc2c(sc3nc(SCC(=O)NCc4ccco4)nc(N)c23)C1 (stereo not given) | -6.4% | 12.9% | 2.9% | 4.78µM* | -20.8% | 13.9%
CCOC(=O)N(C)S(=O)(=O)c1ccccc1[N+](=O)[O-] | 7.0% | -6.6% | -1.9% | -2.4% | 7.2% | -3.5%
Nc1ccc(CSc2ccc(Cl)cc2)cc1 | ? | ? | ? | 26.9µM* | 25.7% | ?
Cc1cc2nc(-c3cccc(NC(=O)CSc4ccc(Cl)cc4)c3)oc2cc1C | . | . | . | 1.9µM* | 1.4% | .
CC(=O)c1cc(-c2ccc(F)cc2)n(CC(=O)NCc2ccc(C)cc2)c1C | . | . | . | 5.4% | . | .
Cc1ccc(NC(=S)Nc2cc(C)on2)cc1 | ? | 1.41µM* | 2.82µM* | 26.9µM* | . | ?
O=C(OCC(=O)N1CCOCC1)c1ccccc1O | ? | ? | 3.98µM* | 23.9µM* | . | ?
Cc1ccc(N=Nc2c(C)[nH]n(C(N)=S)c2=O)cc1 | ? | ? | 3.16µM* | 2.69µM* | 17.8µM* | 16.4µM*
O=C(N/N=C1\C(=O)c2cccc3cccc1c23)c1ccc(O)cc1 | ? | 0.1% | 20.9% | 2.13µM* | 23.2% | 3.2%
COc1ccc(NC(=O)c2ccccc2NC(=O)c2ccco2)c(OC)c1 | ? | 8.0% | 2.9% | 19µM* | -7.8% | -6.9%
COC(=O)c1cn(CC(=O)N2CCCCCC2)c2ccccc12 | 1.0% | -1.7% | -1.6% | 3.3% | 18.6% | -1.2%
Fc1ccc2nc(Nc3nc4cc5c(cc4s3)OCCO5)sc2c1 | ? | 2.82µM* | 2.82µM* | ? | ? | ?
Cc1cccc(NC(=O)CSc2nnc(NC(=O)CN3CCCCC3)s2)c1 | 11.8% | 2.3% | -2.1% | -6.2% | -3.1% | 4.3%
COC(=O)C1=C(O)/C(=C\c2ccc(CNC(=O)C(=O)Nc3ccc(C)cc3)o2)N=C1C | 19.9% | 0.5% | 0.1% | 6.75µM* | -20.4% | 8.5%
CCOc1ccc(NC(=O)c2cccc(NC(=O)c3ccccc3)c2)cc1 | ? | ? | 29.8% | ? | . | 4.8%
COc1ccccc1C(=O)NC(=S)N1CCc2ccccc21 | 3.4% | 0.5% | -0.3% | -19.6% | 6.0% | 4.7%
COc1c(C)cccc1C(=O)Nc1cccc2ccc(C)nc12 | . | . | . | -18.8% | -23.6% | .
O=C(Nc1ccc(OCc2cc(=O)n3ccccc3n2)cc1)c1ccccc1Cl | . | . | . | 5.5% | . | .
O=C(N/N=C/c1ccc(OC(=O)c2ccccc2Br)cc1)c1ccccn1 | -1.4% | 0.8% | -1.1% | 3.0% | . | 2.5%
Cc1ccc(-c2nc(-c3cc4cccc(OCc5cccc(C)c5)c4oc3=O)no2)cc1 | . | . | . | 0.3% | 5.7% | .
O=C(COCc1cc(-c2ccc3c(c2)OCO3)on1)Nc1cccnc1 | ? | -4.7% | -0.9% | 21.3µM* | . | 2.4%
CC(=O)Nc1ccc(-c2csc(NC(=O)C3CC(=O)N(c4ccc5c(c4)OCCO5)C3)n2)cc1 (stereo not given) | ? | -0.8% | 2.1% | -16.8% | . | -6.2%
CN(C)c1ccc(/C=C/c2ccncc2)cc1 | ? | ? | ? | ? | ? | 16.4µM*
Cc1cc(-c2cccc([N+](=O)[O-])c2)nc2ccc3ccccc3c12 | 16.0% | ? | ? | 2.69µM* | -13.6% | 8.6%
Cc1cc(C)n2c(Nc3cccc(C(F)(F)F)c3)c(-c3ccsc3)nc2n1 | . | . | . | -0.5% | -13.4% | .

Bioassay records from PubChem.
